Compound activity from PubChem.
ALOX12 inhib: qHTS Assay for Inhibitors of 12-hLO (12-human lipoxygenase) | purified 12-hLO, xylenol orange hydroperoxide absorbance | AID 1452, 2008 | Potency, µM (titrated, usually from 57.1 µM), for inactives: at the top dose activity change, negative = inhibition, hits mostly inhibitors | 0.12% of 150,000 active; active means well fitted inhibition curve with a large enough effect; inconclusive means small, poorly fitted or top-dose-only effect; further: potency means the concentration at half of the fitted maximal effect; nearly all actives have a fitted effect of over 55% in size
Target sequence (P18054 whole entry, looked up): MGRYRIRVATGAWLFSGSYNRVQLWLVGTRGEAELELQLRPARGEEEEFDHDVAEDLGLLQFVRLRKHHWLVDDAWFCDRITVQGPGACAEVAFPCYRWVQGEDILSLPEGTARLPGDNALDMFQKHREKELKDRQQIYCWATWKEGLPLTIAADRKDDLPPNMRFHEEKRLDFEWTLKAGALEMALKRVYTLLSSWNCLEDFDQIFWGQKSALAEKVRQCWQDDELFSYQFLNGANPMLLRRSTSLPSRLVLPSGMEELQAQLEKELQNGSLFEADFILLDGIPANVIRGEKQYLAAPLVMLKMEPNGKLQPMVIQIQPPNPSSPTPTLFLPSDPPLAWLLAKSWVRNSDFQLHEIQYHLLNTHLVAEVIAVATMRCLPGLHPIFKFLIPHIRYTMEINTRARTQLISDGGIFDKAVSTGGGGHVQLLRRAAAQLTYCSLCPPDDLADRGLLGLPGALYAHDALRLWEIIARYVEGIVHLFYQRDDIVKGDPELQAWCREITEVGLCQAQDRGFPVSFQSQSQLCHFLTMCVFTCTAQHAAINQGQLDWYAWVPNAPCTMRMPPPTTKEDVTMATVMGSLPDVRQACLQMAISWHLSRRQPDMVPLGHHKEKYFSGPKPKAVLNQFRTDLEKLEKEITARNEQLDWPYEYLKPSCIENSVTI
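Purified human 12hLO (150 nM), preincubated 15 min with compound, then 40 uM arachidonic acid for 30 min, room temperature, Hepes pH 7.0 with 0.01% Triton X-100. Hydroperoxide detected by ferrous iron/xylenol orange; 573/405 nm absorbance ratio gives reaction progress.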
ALDH1A1 inh: qHTS Assay for Inhibitors of Aldehyde Dehydrogenase 1 (ALDH1A1) | Aldehyde dehydrogenase 1A1 (Homo sapiens), P00352 | Purified ALDH1A1, NADH fluorescence, propionaldehyde substrate | Potency, µM (series often up to 75.3 µM), without a hit: at the top dose activity, negative = inhibition, usual class: inhibitors | 7.3% of 220,000 active;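 further: potency means the concentration at half of the fitted maximal effect; plate controls were no enzyme wells and a reference inhibitor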
PNC assembly inh: High Content Assay for Compounds that inhibit the Assembly of the Perinucleolar Compartment. activity change (PNC), negative = inhibition, % at 10 µM. 3.1% of 140,000 active. AID 2417, 2010. PC3M PTB-GFP, PNC prevalence imaging, 16 h; stronger effect = lower value;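 active means readout at or below -70, meaning at least 70% loss of cells showing the perinucleolar compartment, a nuclear body marking cancer cells; inconclusive means readout between -30 and a set limit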;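 further: plate controls were DMSO wells for no effect and camptothecin positive control wells for full effect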
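Read-out is percentage of cells bearing a perinucleolar compartment, from automated 20x imaging of fixed, Hoechst-stained PC3M PTB-GFP cells. Cells were seeded 4 h, then exposed 16 h to compound (23 nl of library stock) in duplicate plates.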
Lamin A splicing: qHTS Assay for Modulators of Lamin A Splicing. AID 1487, 2009. 0.01% of 200,000 active. Potency, µM (series often up to 46.1 µM), inactives show at the top dose ratio change, negative = inhibition, usual class: inhibitors. HeLa LMNA splicing GFP/RFP minigene ratio, 48 h; active means well fitted inhibition curve with a large enough effect in the signal ratio, with a control signal flat, not every such curve was filed as active; inconclusive means small, poorly fitted or top-dose-only effect, or effect the other way, or a change in a side signal; the % refers to the signal ratio; further: potency means the concentration at half of the fitted maximal effect
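S3 HeLa stable clones carrying a lamin A-EGFP splicing minigene plus DsRed2 were seeded at 600 cells/well in Opti-MEM with 2% FBS, pin-dosed and incubated 48 h at 37°C. Acumen cytometry (488 nm) gave the GFP/RFP total-intensity ratio.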
HPGD inh: qHTS Assay for Inhibitors of HPGD (15-Hydroxyprostaglandin Dehydrogenase); 15-hydroxyprostaglandin dehydrogenase [NAD(+)] (Homo sapiens), P15428; purified HPGD, NADH fluorescence kinetic, PGE2 substrate; Potency, µM, inactives show at the highest dose activity change, negative = inhibition, most hits filed as inhibitors; 4.3% of 150,000 active; AID 894, 2007; further: potency means the concentration at half of the fitted maximal effect
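20 nM HPGD preincubated 15 min at room temperature with compound in 50 mM Tris-HCl pH 8, 0.01% Tween 20. Started with 1 mM NAD+ and 30 uM prostaglandin E2; NADH fluorescence (360/450 nm) read 5 times over 30-s intervals, last minus first.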
Starred values were filed as active, the others as inactive; ? = inconclusive; · = no result shown; [ ] = dose if it differs, or a comment. Most compounds without a hit are left out; they make up all but 10% or so of the library. Unless noted, the call rests on the fitted dose curve; in most records, active means well fitted inhibition curve with a large enough effect (not every such curve was filed as active); inconclusive means small, poorly fitted or top-dose-only effect, or another doubt; inactive means no such curve, though single readings can be large or run the other way. Unless noted, on the % scale 0 is the no-effect control and ±100 the full control effect.

SMILES	ALOX12 inhib	ALDH1A1 inh	PNC assembly inh	Lamin A splicing	HPGD inh
O=C(Nc1ccc2nc(SCC(=O)N3CCCC3)sc2c1)c1cccc(F)c1	·	·	·	11%[46 µM]	·
CN(C)c1ccnc2sc3c(NCC(O)CO)ncnc3c12 (configuration not stated)	1%	?	31	-17%	-1%
O=c1c(O)c(-c2cc(O)c(O)c(O)c2)oc2cc(O)cc(O)c12	?	3.5µM*	·	?	7.9µM*
COc1cc(OC)c(OC)cc1/C=C1\CCC(C2CCCC2)C1=O (configuration not stated)	·	2µM*	·	?	·
COCCCNC(=O)CN(C1CCCCC1)S(=O)(=O)c1ccc(C)cc1	-5%	14µM*	-14	-2%	-2%
COc1ccccc1CN1CC[C@@]2(CCCN(C(=O)c3cccn3C)C2)C1	-4%	?	·	·	-4%
CCCn1c(NCc2cccc(OC)c2OC)nc2ccccc21	1%	14%	45	-8%	-3%
Nc1nc2c(ncn2[C@@H]2O[C@H](COP(=O)(O)OP(=O)(O)O)[C@@H](O)[C@H]2O)c(=O)[nH]1	·	-7%	·	·	·
COc1ccccc1NC(=O)C(C)Sc1nnnn1C (configuration not stated)	-3%	8.9µM*	-20	?	-4%
CCCC/C=C/C(NC(=O)c1ccco1)c1ccccc1 (configuration not stated)	-2%	3.5µM*	·	·	-30%
CCC(CC)c1nnc(NC(=O)CN2C(=O)c3ccccc3C2=O)s1	·	-4%	·	11%[46 µM]	·
COC1=C(Nc2ccc(C)cc2)C(=O)c2ccccc2C1=O	-3%	5µM*	-9	?	11µM*
Cc1cccc(N2CCN(c3cc(C)nc4c(-c5ccc(Cl)cc5)c(C)nn34)CC2C)c1 (configuration not stated)	·	·	·	8%[46 µM]	·
NS(=O)(=O)c1ccc(NC(=S)N2CCN(c3cccc(Cl)c3)CC2)cc1	-1%	-10%	-27	?	25µM*
O=C(CN1C(=O)C2(SCC(=O)N2c2ccccc2)c2ccccc21)Nc1ccccc1C(F)(F)F (configuration not stated)	·	·	·	-9%[46 µM]	·
Cn1c(SCC(=O)Nc2cccnc2)nnc1-c1ccccc1F	·	-9%	·	-18%[46 µM]	·
COCCCCCCCCCCCC(=O)O	-1%	10%	·	·	-9%
COc1ccccc1CN1CCNC(=O)C1CC(=O)NCCCn1cccn1 (configuration not stated)	·	25µM*	·	·	·
Nn1c(-c2ccccc2)nc2ccccc2c1=O	·	13%	·	·	·
N#CC1=C(N2CCCCC2)c2cc3c(n2C1=O)CCCC3	-9%	8.9µM*	0	?	25µM*
COC(=O)N1CCC[C@@]2(CCN(c3ccccc3)C2)C1	-2%	0%	·	·	-14%
CCOC(=O)c1nc(Nc2ccc(N3CCC(C)CC3)cc2)c2ccccc2n1	·	-3%	·	·	·
COc1cc(-c2ccc(N=Nc3ccc4c(S(=O)(=O)O)cc(S(=O)(=O)O)c(N)c4c3O)c(OC)c2)ccc1N=Nc1ccc2c(S(=O)(=O)O)cc(S(=O)(=O)O)c(N)c2c1O	-6%	?	·	-9%	14µM*
O=C(Nc1cccc(S(=O)(=O)N2CCCC2)c1)c1ccc2c(=O)n3c(nc2c1)CCCCC3	1%	3.5µM*	?	?	-6%
CCC1=C2CC[C@H]3C(=O)N(c4ccccc4)C(=O)[C@H]3[C@H]2[C@@]2(Cc3ccccc3)C(=O)N(CC(=O)OC)C(=O)N2C1=O	0%	1%	·	·	-2%
SMILES	ALOX12 inhib	ALDH1A1 inh	PNC assembly inh	Lamin A splicing	HPGD inh
Cc1cc(C)c(C#N)c(SCCS(=O)(=O)Cc2ccccc2)n1	-8%	6.3µM*	32	-5%	-17%
Cc1ccccc1OCCCCCNCCO	8%	?	?	0%	-3%
FC(F)C(F)(F)C(F)(F)C(F)(F)c1cc(-c2ccccc2)n[nH]1	-19%	4%	-4	-1%	16µM*
O=C(CSCc1ccccc1)Nc1ccc(F)c(F)c1	-2%	?	-21	-10%	-19%
COCc1nc2ccccc2n1CCCOc1ccccc1	-2%	-5%	-106*	-2%	-11%
CCN(c1ccccc1)S(=O)(=O)c1nnc(NC(=O)COc2cccc(C)c2)s1	·	·	·	14%[46 µM]	·
O=C(C1CCCN(Cc2ccccc2Br)C1)N1CCCCC1 (configuration not stated)	-5%	-16%	-17	16%	25µM*
Cc1ccc(C)c(Cn2nnc3c(=O)[nH]c(C4CCN(C(=O)c5cccs5)CC4)nc32)c1	0%	-15%	22	6%	0.56µM*
COC(=O)CCCC1=CC2=C(c3ccccc3)C(=O)C(C)(OC(=O)C3CCCC3)C(=O)C2=CN1CCc1c[nH]c2ccccc12 (configuration not stated)	-10%[11.4 µM]	3.2µM*	·	-15%[9.22 µM]	-9%
Cc1ccc(-c2cc(-c3ccccc3)c(C#N)c(Br)n2)cc1	-2%	207%	15	-1%	?
CCOC(=O)c1c(-c2ccccc2Cl)csc1NC(=O)CSc1nc(C)cc(=O)[nH]1	-2%	8%	41	?	14µM*
N#CC1(C#N)CC(C=O)=C(N)C1(C#N)CC(=O)C12CC3CC(CC(C3)C1)C2 (configuration not stated)	-7%	18µM*	18	?	-2%
